18 molecules from PubChem BioAssay (Tox21) can be followed below.

Results filed as inconclusive are left out. Calls of active or inactive are those of the source. Unless noted, calls come from the whole dose curve; as a rule, active = well fitted curve in the direction sought with a large enough effect in the repeat runs; inconclusive = weak or mixed curves; inactive = no such curve, though single readings can be large; an effect the other way counts as inactive or inconclusive.

Assay [1] is described as follows: qHTS assay to identify small molecule antagonists of the estrogen related receptor (ERR) signaling pathway - cell viability counter screen (AID 1224818).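 Note: series mostly up to about 46 µM; viability measured after 17.5 h of compound exposure.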 A digest of the protocol: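 In the same ERR cell assay, compound-treated wells (17.5 h, 37 C) were multiplexed with a fluorogenic viability reagent, CellTiter-Fluor, read after 30 min to flag cytotoxic substances.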
A general note: In qHTS, concentration-response curves come from the screen itself.

The nature of assay [2]: qHTS assay to identify small molecule antagonists of the estrogen related receptor (ERR) signaling pathway (AID 1224819; note: nearly all actives have a fitted effect of over 50% in size; note: potency is the fitted concentration of half-maximal effect). An outline of the steps: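 qHTS in ERR cells, 2,000/well, 1536 format. Cpd (DMSO) added after 6 h settle, 18 h 37 C. One-Glo luminescence, 30 min RT.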
Assay [3] in a line: qHTS assay to identify small molecule agonists of the estrogen related receptor (ERR) signaling pathway (AID 1224820). A digest of the protocol: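 Cells: ERR line from NTP, 2,000/well. Pre-incubation 6 h, 37 C/5% CO2. Compound (DMSO) pin transfer, 18 h 37 C. One-Glo, 30 min RT, luminescence.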
For assay [4], the system named is estrogen-related receptor alpha (ERRalpha) with PGC-1alpha coactivator, human. In words: qHTS assay to identify small molecule antagonists of the estrogen related receptor signaling pathway with the pleiotropic PPARgamma coactivator (PGC) (AID 1224821; calls by dose curve; note: nearly all actives have a fitted effect of over 50% in size; note: potency is the fitted concentration of half-maximal effect). An outline of the steps: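 Luminescent read-out (One-Glo, 30 min at room temperature) following 18 h treatment of PGC/ERR cells at 37 C with compounds delivered in DMSO. Cells had settled 6 h at 37 C/5% CO2 before dosing.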

The nature of assay [5]: qHTS assay to identify small molecule antagonists of the estrogen related receptor signaling pathway with the pleiotropic PPARgamma coactivator (PGC) cell viability counter screen (AID 1224822; note: potency is the fitted concentration of half-maximal effect). An outline of the steps: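 Compounds in DMSO, with positive and negative controls, were applied to PGC/ERR cells (2,000/well) and left 17.5 h at 37 C before CellTiter-Fluor detection.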

Assay [6] is described as follows: qHTS assay to identify small molecule agonists of the estrogen related receptor signaling pathway with the pleiotropic PPARgamma coactivator (PGC) (AID 1224823). An outline of the steps:
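Steps: plate PGC/ERR cells at 2,000 cells/well; incubate 6 h, 37 C/5% CO2; pin-transfer compounds (DMSO); incubate 18 h, 37 C; add One-Glo; 30 min RT; read luminescence.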

For `c1ccc2c(N3CCNCC3)cccc2c1`, the Potency result in assay [1], in assay [2], in assay [3], in assay [4], in assay [5] and in assay [6] was “inactive” throughout.

Turning to `NCCc1c[nH]c2ccc(O)cc12`, the Potency result in assay [1], in assay [2], in assay [3], in assay [4], in assay [5] and in assay [6] was “inactive” each time.

With `CC(=O)OCC1=C(C(=O)[O-])N2C(=O)[C@@H](NC(=O)CCC[C@@H](N)C(=O)[O-])[C@H]2SC1.[Zn+2]`, the Potency result in assay [1], in assay [2], in assay [3], in assay [4], in assay [5] and in assay [6] was “inactive” throughout.

Consider `Nc1ncnc2c1ncn2[C@@H]1O[C@H](COP(=O)(O)CP(=O)(O)OP(=O)(O)O)C(O)[C@H]1O` (stereo partly drawn), for which the Potency result in assay [1], in assay [2], in assay [3], in assay [4], in assay [5] and in assay [6] was “inactive” each time.

`COc1ccc2[nH]c3c(c2c1)CCNC3`: the Potency entry in assay [1], in assay [2], in assay [3], in assay [4], in assay [5] and in assay [6] was “inactive” in each case.

Consider `CC12NC(Cc3ccccc31)c1ccccc12` (stereo not drawn), for which the Potency entry in assay [1], in assay [2], in assay [3], in assay [4], in assay [5] and in assay [6] was “inactive” each time.

Take `C[N+]1(C)CCN(c2ccccc2)CC1`: the Potency result in assay [1], in assay [2], in assay [3], in assay [4], in assay [5] and in assay [6] was “inactive” each time.

With `CCCN(CCC)C1CCc2ccc(O)cc2C1` (stereo not drawn), the Potency entry in assay [1], in assay [2], in assay [3], in assay [4], in assay [5] and in assay [6] was “inactive” throughout.

Regarding `C=CCN1C[C@@H](C)N([C@H](c2ccc(C(=O)N(CC)CC)cc2)c2cccc(OC)c2)C[C@@H]1C`, the Potency entry in assay [1], in assay [3], in assay [4], in assay [5] and in assay [6] was “inactive” in each case. For the same molecule, in assay [2], the Potency is 26.6 µM (active).

With `C[C@H]1C2Cc3ccc(O)cc3[C@@]1(C)CCN2CC1CC1`, the Potency result in assay [1], in assay [2], in assay [3], in assay [4], in assay [5] and in assay [6] was “inactive” each time.

Turning to `CC(C)(C)OC(=O)NC1[C@H]2CNC[C@@H]12` (stereo partly drawn), the Potency result in assay [1], in assay [2], in assay [3] and in assay [6] was “inactive” throughout. In addition, the Potency in assay [4] was 15.5 µM (active); in assay [5], 20.3 µM (active).

On to `C[N+](C)(C)CCOC(=O)CBr`, for which the Potency entry in assay [1], in assay [2], in assay [3], in assay [4], in assay [5] and in assay [6] was “inactive” in each case.

Regarding `O=C(Cc1ccc(Cl)c(Cl)c1)N1CCCCC1CN1CCCC1` (stereo not drawn), the Potency result in assay [1], in assay [2], in assay [3], in assay [4], in assay [5] and in assay [6] was “inactive” each time.

Take `C#CCN[C@H](C)Cc1ccccc1`: the Potency entry in assay [1], in assay [2], in assay [3], in assay [4], in assay [5] and in assay [6] was “inactive” throughout.

With `O=C(N[C@H]1CN2CCC1CC2)c1ccc(Cl)cc1`, the Potency entry in assay [1], in assay [2], in assay [3], in assay [4], in assay [5] and in assay [6] was “inactive” in each case.

Consider `COc1ccc(CNC(=O)/C=C/c2ccc3[nH]cc(CCN(C)C)c3c2)cc1`, for which the Potency entry in assay [1], in assay [2], in assay [3], in assay [4], in assay [5] and in assay [6] was “inactive” each time.

With `COc1ccc(OC)c(C(O)C(C)N)c1` (stereo not drawn), the Potency entry in assay [1], in assay [2], in assay [3], in assay [4], in assay [5] and in assay [6] was “inactive” throughout.

In the case of `NCCCP(=O)(O)O`, the Potency result in assay [1], in assay [2], in assay [3], in assay [4], in assay [5] and in assay [6] was “inactive” in each case.
